Data taken from PubChem BioAssay (Tox21).
Where “and” joins values, the source holds several entries; their conditions need not be identical. Identical values can stand only once. Unmarked numbers belong to inactive results. Inconclusive results are not listed. A call without a number means that no potency is given here. Calls of active or inactive are those of the source. The call rests on the fitted dose curve; in most records, active means well fitted curve in the direction sought with a large enough effect in the repeat runs; inconclusive means weak or mixed curves; inactive means no such curve, though single readings can be large; an effect the other way counts as inactive or inconclusive.

Columns and labels:
[1] = qHTS assay to identify small molecule antagonists of the glucocorticoid receptor (GR) signaling pathway - cell viability counter screen (AID 720693); further: nearly all actives have a fitted effect of over 55% in size
[2] = qHTS assay for identifying genotoxic compounds that show differential cytotoxicity against isogenic chicken DT40 cell lines with known DNA damage response pathways - Rad54/Ku70 mutant cell line (AID 743015); further: nearly all actives have a fitted effect of over 60% in size; further: potency means the concentration at half of the fitted maximal effect
[3] = qHTS assay to identify small molecule antagonists of the androgen receptor (AR) signaling pathway - cell viability counter screen (AID 743033; further: nearly all actives have a fitted effect of over 45% in size; further: potency means the concentration at half of the fitted maximal effect)
[4] = qHTS assay to identify small molecule antagonists of the androgen receptor (AR) signaling pathway using the MDA cell line - cell viability counter screen (AID 743041; further: nearly all actives have a fitted effect of over 45% in size; further: potency means the concentration at half of the fitted maximal effect)
How it was run: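 MDA-kb2 AR-luc cells (MMTV-luciferase, AR/GR responsive) treated with compounds plus R1881 agonist for 16 h at 37C. CellTiter-Fluor added at 15.5 h; fluorescence read after 30 min in the same wells.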

[5] = qHTS assay for identifying genotoxic compounds that show differential cytotoxicity against isogenic chicken DT40 cell lines with known DNA damage response pathways - wild type cell line (AID 743012); further: nearly all actives have a fitted effect of over 60% in size; further: potency means the concentration at half of the fitted maximal effect
How it was run: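 Parental DNA repair-proficient DT40 cells, 300 per well, were pre-incubated ~0.5 h at 37 C/5% CO2, pin-dosed with compounds in DMSO, then incubated 40 h. Viability was read as CellTiter-Glo luminescence after 30 min at room temperature.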

[6] = qHTS assay for identifying genotoxic compounds that show differential cytotoxicity against isogenic chicken DT40 cell lines with known DNA damage response pathways - Rev3 mutant cell line (AID 743014); further: nearly all actives have a fitted effect of over 55% in size; further: potency means the concentration at half of the fitted maximal effect
[7] = target: Androgen receptor (Homo sapiens) (UniProt P10275); assay: qHTS assay to identify small molecule agonists of the androgen receptor (AR) signaling pathway using the MDA cell line (AID 743040; further: nearly all actives have a fitted effect of over 20% in size)
How it was run: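 MDA-kb2 breast carcinoma cells carrying MMTV-luciferase (responsive to AR and GR), plated 5 h then treated 16 h with compounds at 37C, 0% CO2. Read-out was ONE-Glo luminescence after 30 min at room temperature.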

[8] = target: Androgen receptor (Homo sapiens) (UniProt P10275); assay: qHTS assay to identify small molecule antagonists of the androgen receptor (AR) signaling pathway using the MDA cell line (AID 743042; further: nearly all actives have a fitted effect of over 55% in size)
How it was run: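 MDA-kb2 breast carcinoma cells carrying MMTV-luciferase (AR/GR responsive) were co-treated with compounds and the agonist R1881 for 16 h at 37C. Inhibition read as ONE-Glo luminescence; CellTiter-Fluor fluorescence measured in parallel for cytotoxicity.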

Chain of Androgen receptor (Homo sapiens) (P10275 whole entry, looked up): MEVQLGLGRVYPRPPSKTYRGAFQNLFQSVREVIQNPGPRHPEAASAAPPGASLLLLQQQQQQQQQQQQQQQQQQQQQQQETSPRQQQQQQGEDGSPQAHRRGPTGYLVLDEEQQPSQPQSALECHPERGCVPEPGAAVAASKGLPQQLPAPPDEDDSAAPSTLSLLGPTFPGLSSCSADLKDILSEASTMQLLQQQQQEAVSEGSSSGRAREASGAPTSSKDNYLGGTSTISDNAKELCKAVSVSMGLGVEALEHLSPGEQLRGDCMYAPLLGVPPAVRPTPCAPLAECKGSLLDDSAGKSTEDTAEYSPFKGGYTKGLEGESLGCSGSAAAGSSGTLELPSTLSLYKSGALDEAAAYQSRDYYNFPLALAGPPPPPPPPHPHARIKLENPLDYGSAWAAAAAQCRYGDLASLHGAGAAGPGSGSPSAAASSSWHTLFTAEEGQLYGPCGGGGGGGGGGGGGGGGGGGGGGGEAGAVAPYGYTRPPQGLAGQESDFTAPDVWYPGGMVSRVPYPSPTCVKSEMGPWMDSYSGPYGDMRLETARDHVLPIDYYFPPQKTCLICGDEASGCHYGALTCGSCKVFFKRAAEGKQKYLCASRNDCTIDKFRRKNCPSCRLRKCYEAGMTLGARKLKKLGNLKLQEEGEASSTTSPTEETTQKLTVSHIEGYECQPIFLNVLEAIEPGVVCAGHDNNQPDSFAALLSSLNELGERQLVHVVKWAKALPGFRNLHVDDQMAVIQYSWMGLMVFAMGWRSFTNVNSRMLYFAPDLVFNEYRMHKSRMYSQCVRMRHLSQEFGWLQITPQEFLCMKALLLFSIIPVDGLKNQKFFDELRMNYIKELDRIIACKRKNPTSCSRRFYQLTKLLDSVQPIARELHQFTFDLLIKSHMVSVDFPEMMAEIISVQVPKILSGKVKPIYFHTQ

CCO[C@@H]1O[C@H](C(COCc2ccccc2)OCc2ccccc2)[C@H](OCc2ccccc2)[C@H]1O (stereo partly specified)
Potency [1]: inactive
Potency [2]: 14.3 µM (active)
Potency [3]: inactive
Potency [4]: inactive

COC(=O)c1ccccc1OC
Potency [1]: inactive
Potency [2]: inactive
Potency [3]: inactive
Potency [4]: inactive

C=Cc1ccccc1C=C
Potency [1]: inactive
Potency [3]: inactive
Potency [4]: inactive

COC(=O)C1=C(C)NC(C)=C(C(=O)OCCN2CCN(C(c3ccccc3)c3ccccc3)CC2)C1c1cccc([N+](=O)[O-])c1 (stereo unspecified)
Potency [5]: 5.31 µM (active)
Potency [6]: 8.41 µM (active)
Potency [2]: 6.68 µM (active)

CCCC[P+](C)(CCCC)CCCC
Potency [1]: inactive
Potency [3]: inactive
Potency [4]: inactive

O=C(O)CN(CCN(CC(=O)O)CC(=O)O)CC(=O)O
Potency [5]: inactive
activity, negative = cytotoxicity [6]: 5.28% [at 3.82 µM]
Potency [2]: inactive
Potency [3]: inactive
Potency [4]: inactive

COC(=O)Nc1nc2ccc(C(=O)c3ccccc3)cc2[nH]1
Potency [5]: 0.285 µM (active)
Potency [6]: 0.32 µM (active)
Potency [2]: 0.403 µM (active)
Potency [3]: inactive
outcome [7]: inactive
Potency [4]: inactive
Potency [8]: inactive

O=[N+]([O-])c1ccc(O)cc1C(F)(F)F
Potency [5]: 27.3 µM (active)
Potency [6]: 27.3 µM (active)
Potency [2]: 21.7 µM (active)
Potency [3]: 27.5 µM (active)
Potency [4]: 61.1 µM (active)

O=c1[nH]c2ccccc2n1CCCN1CCN(C(c2ccccc2)c2ccccc2)CC1
Potency [5]: 5.96 µM (active)
Potency [6]: 6.68 µM (active)
Potency [2]: 8.41 µM (active)
Potency [3]: inactive
Potency [4]: inactive

C=CC(=O)Nc1cc2c(Nc3ccc(F)c(Cl)c3)ncnc2cc1OCCCN1CCOCC1
Potency [5]: 5.31 µM (active)
Potency [6]: 8.41 µM (active)
Potency [2]: 5.96 µM (active)
Potency [3]: inactive
outcome [7]: inactive

CCC(C)n1ncn(-c2ccc(N3CCN(c4ccc(OC[C@H]5CO[C@](Cn6cncn6)(c6ccc(Cl)cc6Cl)O5)cc4)CC3)cc2)c1=O (stereo partly specified)
Potency [5]: 0.596 µM (active)
Potency [6]: 0.422 µM (active)
Potency [2]: 0.596 µM (active)
Potency [3]: inactive
Potency [4]: inactive

CCC(CC)(CC(=O)Nc1cccc(/C=C/c2nc(C3CCC3)cs2)c1)C(=O)O
Potency [1]: inactive
Potency [3]: inactive
Potency [4]: inactive

CC(C)(c1cc(Br)c(OCC(Br)CBr)c(Br)c1)c1cc(Br)c(OCC(Br)CBr)c(Br)c1 (stereo unspecified)
Potency [5]: inactive
Potency [6]: inactive
Potency [2]: inactive
Potency [3]: inactive
Potency [4]: inactive

CCCCCCCC
Potency [5]: inactive
Potency [6]: inactive
Potency [2]: inactive
Potency [3]: inactive
Potency [4]: inactive

CCc1oc2ccccc2c1C(=O)c1cc(I)c(O)c(I)c1
Potency [5]: 29.8 µM (active)
Potency [6]: 33.5 µM (active)
Potency [3]: inactive

CCCCNS(=O)(=O)c1ccc(C)cc1
Potency [5]: inactive
Potency [6]: inactive
Potency [2]: inactive
Potency [3]: inactive
Potency [4]: inactive

CC[C@H](C)COC(=O)/C=C/c1ccc(N=Cc2ccc(OC)cc2)cc1
Potency [1]: inactive
Potency [4]: inactive

CCCCN(CCCC)CC(O)c1cc(Cl)cc2c1-c1ccc(Cl)cc1/C2=C/c1ccc(Cl)cc1 (stereo unspecified)
Potency [1]: inactive
Potency [3]: inactive

CCCCCC/C=C\CCCCCCCC(=O)O
Potency [5]: inactive
Potency [6]: inactive
Potency [2]: inactive
Potency [3]: inactive
Potency [4]: inactive

CC(C)(C)C1CCC(=O)CC1
Potency [1]: inactive
Potency [3]: inactive
Potency [4]: inactive

CC[N+](CC)(CC)CCOc1ccc(/C=C/c2ccccc2)cc1
Potency [5]: 944 nM (active) and 750 nM (active)
Potency [6]: 750 nM (active) and 668 nM (active)
Potency [2]: 944 nM (active) and 750 nM (active)
Potency [3]: inactive
Potency [4]: 29.8 µM (active)

CCN(CC)C(=O)c1cc(S(=O)(=O)Cc2ccccc2)c(N2CCC(c3ccccc3)CC2)cc1N(CC)CCN(C)C
Potency [5]: 5.96 µM (active) and 17 µM (active)
Potency [6]: 11.9 µM (active) and 13.5 µM (active)
Potency [2]: 10.6 µM (active) and 17 µM (active)
Potency [3]: 15.3 µM (active)

COc1cc(C)ccc1O
Potency [5]: inactive
Potency [6]: inactive
Potency [2]: inactive
Potency [3]: inactive
Potency [4]: inactive

CCN(CCN)c1cccc(C)c1
Potency [1]: inactive
Potency [2]: inactive
Potency [3]: inactive
Potency [4]: inactive

O=c1c(O)c(-c2ccc(O)cc2O)oc2cc(O)cc(O)c12
Potency [1]: inactive
Potency [3]: inactive
Potency [4]: inactive

CN1CCN2c3ccccc3Cc3ccccc3C2C1 (stereo unspecified)
Potency [5]: 13.3 µM (active)
Potency [6]: 26.6 µM (active)
Potency [2]: 21.1 µM (active)
Potency [3]: inactive
outcome [7]: inactive

C=CC(C)(CCC=C(C)C)OC=O (stereo unspecified)
Potency [6]: 24.3 µM (active)
Potency [2]: 54.5 µM (active)
Potency [3]: inactive
Potency [4]: inactive

Cc1ccc(C(=O)O)cc1
Potency [5]: inactive
Potency [2]: inactive
Potency [3]: inactive
Potency [4]: inactive
